Compound activity deposited in PubChem by National Center for Advancing Translational Sciences (NCATS).
SW480 rerep: induces DNA re-replication in SW480 colon adenocarcinoma cells. AID 624297. 1.8% of 340,000 active. Potency, µM (top dose mostly 46.1 µM), hits mostly activators. SW480 DNA re-replication, Hoechst DNA content imaging, 48 h; further: nearly all actives have a fitted effect of over 55% in size
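Readout is total intensity of Hoechst-stained nuclei, excited at 405 nm and collected at 500-530 nm. Compound treatment lasted 48 hr at 37 C in 5% CO2 before staining.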
Gal4-VP16 FLuc: counter-screen for ROR gamma inhibitors: Gal4-VP16 reporter | Potency, µM (doses to about 53.6 µM), hits mostly inhibitors | Drosophila S2 Gal4-VP16 UAS-luciferase, luminescence, 20 h | 3.5% of 310,000 active;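 further: Gal4-VP16 expression switched on by copper sulfate through the metallothionein promoter; nearly all actives have a fitted effect of over 50% in size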
RORgamma inh: inhibitors of mouse ROR gamma transcriptional activity | Drosophila S2 Gal4-RORgamma UAS-luciferase reporter, 20 h | Potency, µM (highest dose often 53.6 µM), actives largely listed as inhibitors | 5.4% of 310,000 active | AID 2551; further: nearly all actives have a fitted effect of over 60% in size
Target sequence (P51450 whole entry, looked up, the tested form may be a part): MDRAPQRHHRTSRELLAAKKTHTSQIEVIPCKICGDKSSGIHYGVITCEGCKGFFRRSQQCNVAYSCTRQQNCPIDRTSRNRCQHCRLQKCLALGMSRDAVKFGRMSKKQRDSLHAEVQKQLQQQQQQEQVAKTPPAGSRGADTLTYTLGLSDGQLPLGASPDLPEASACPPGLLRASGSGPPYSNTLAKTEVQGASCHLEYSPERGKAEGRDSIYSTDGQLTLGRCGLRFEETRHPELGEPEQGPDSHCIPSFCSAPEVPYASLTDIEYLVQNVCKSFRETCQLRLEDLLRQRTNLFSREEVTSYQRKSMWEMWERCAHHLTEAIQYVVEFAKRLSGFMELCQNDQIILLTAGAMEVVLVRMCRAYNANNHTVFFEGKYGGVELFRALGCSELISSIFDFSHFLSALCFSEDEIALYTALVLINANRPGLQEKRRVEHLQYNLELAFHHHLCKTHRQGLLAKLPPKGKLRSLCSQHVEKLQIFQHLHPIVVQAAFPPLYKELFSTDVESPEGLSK
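Read-out: Photinus luciferase luminescence; inhibitors lower reporter signal. Insect Schneider cells with Gal4-ROR gamma fusion under metallothionein promoter, UAS reporter; 700 uM final copper sulfate induction, 20 hr, ambient temperature.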
MCF10A rerep: DNA re-replication induction in MCF 10a cells. MCF 10A DNA re-replication, Hoechst nuclear intensity, 48 h. Potency, µM (titrated, usually from 46.1 µM), actives largely listed as activators. 2.9% of 350,000 active. AID 624296; further: nearly all actives have a fitted effect of over 50% in size
KB-3-1 cytotox: kills parental KB-3-1 adenocarcinoma cells | KB-3-1 viability, CellTiter-Glo ATP luminescence, 72 h | Potency, µM (doses to about 46.1 µM), actives largely listed as cytotoxic | 1.4% of 400,000 active; further: nearly all actives have a fitted effect of over 60% in size
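Luminescent ATP read-out (CellTiter-Glo) measures survival of drug-naive KB-3-1 cells after 72 h compound exposure at 37 °C. Titration series was screened from lowest to highest concentration, with DMSO vehicle plates as background controls.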
KB-V1 MDR tox: kills drug-selected multidrug resistant KB-V1 cells; KB-V1 MDR cells viability, CellTiter-Glo, 72 h; Potency, µM (doses to about 46.1 µM), hits mostly cytotoxic; 3.4% of 400,000 active; AID 1347076; further: nearly all actives have a fitted effect of over 60% in size
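Cytotoxicity via CellTiter-Glo luminescence after 72 h compound exposure at 37 degrees C. Cells: drug-selected KB-V1 line, DMEM phenol-red free plus 10% FBS. Compounds tested at multiple concentrations; normalized data fitted to concentration-effect curves.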
Hits are given with their value; – = inactive; ? = inconclusive; · = not tested or not shown; [ ] = remark or other dose. Hits are enriched below; roughly 10% of the tested compounds scored in any of these assays. The call rests on the fitted dose curve; in most records, active means well fitted curve in the direction sought with a large enough effect; inconclusive means small, poorly fitted or top-dose-only effect, or another doubt; inactive means no such curve, though single readings can be large; an effect the other way counts as inactive or inconclusive.

SMILES	SW480 rerep	Gal4-VP16 FLuc	RORgamma inh	MCF10A rerep	KB-3-1 cytotox	KB-V1 MDR tox
O=S(=O)(Nc1ccc2c(c1)OCCO2)c1ccc(F)cc1	–	–	–	–	–	–
Oc1ccc(/C=N/NC(=S)Nc2cccnc2)cc1O	–	?	8.91µM	–	–	–
CCOc1ccc(NC(=O)c2c(NC(=O)Cc3ccccc3)sc3c2CCCC3)cc1	·	·	·	·	–	–
CSCCNC(=O)C1(C)CCN1C(=O)CCc1ccccc1 (configuration not stated)	·	·	·	·	–	–
CN(C)S(=O)(=O)c1ccc(-c2csc(N/N=C/c3ccco3)n2)cc1	–	?	–	?	?	?
COC(=O)C1=COC(O[C@H]2OC(CO)[C@H](O)C(O)C2O)[C@H]2C1C(=O)C[C@@H]2C (some centres not stated)	·	–	–	·	·	·
CCOc1ccc(-c2nnc(SCC(=O)NCCC(C)C)nc2-c2ccc(OCC)c(OC)c2)cc1OC	·	·	·	·	–	–
C=CCN(CC=C)C(=S)NC(=O)c1ccc(OC)c(Br)c1	–	0.708µM	0.282µM	–	?	?
COc1ccc(C(=O)N/N=C/c2ccc(N3CCOCC3)o2)cc1OC	–	–	?	–	–	–
COc1ccc(/C=N/Nc2cc(C)nc3ccc(Br)cc23)cc1	16µM	?	13µM	12µM	?	16µM
CCN1C(=O)[C@H]2[C@H]3[C@H](O)[C@H](O)C/C(=N/OC[C@@H](O)COCc4ccco4)[C@@H]3CC[C@@H]2C1=O	·	–[10 µM]	–[10 µM]	·	·	·
NC(=O)c1nsc(C(=O)N(CC(=O)NC2CCCC2)c2cccc(C(F)(F)F)c2)c1N	?	–	–	15µM	–	–
Cc1ccc(S(=O)(=O)NCc2ccc(C(=O)N3CCN(Cc4ccccc4)CC3)cc2)cc1	–	–	–	–	23µM	?
CCOC(=O)c1nn(-c2cccc(Cl)c2)c2nc(CC(C)C)c(C#N)c(=O)n12	–	–	–	23µM	–	?
CCN(CC)C(=O)N1c2ccccc2C=Cc2ccccc21	–	–	–	?	3.7µM	?
CCC[C@@H]1C=C(C(=O)OCC)[C@H](c2ccccc2)N1S(=O)(=O)c1ccc(C)cc1	·	·	·	·	?	–
Cc1cc(C)c2cc(C#N)c(SCC(=O)NCc3ccco3)nc2c1	?	?	12.6µM	?	?	?
N#Cc1c(-c2ccccc2)cc(-c2ccc3c(c2)OCO3)[nH]c1=O	18µM	·	·	?	–	?
COc1ccc(C=O)cc1COc1ccc2c(c1)OCO2	3.7µM	·	·	?	?	?
Cc1ccc(Cl)cc1NC(=S)Nn1cnnc1	–	?	13µM	–	–	–
CC(C)CSC1=NSC2=NC(=O)/C(=C\c3coc4ccccc4c3=O)C(=N)N12	–	–	–	21µM	–	–
O=C(c1ccc(N2CCN(C(=O)c3ccccc3Br)CC2)cc1)c1cccc(F)c1	–	–	?	?	?	5.8µM
Cc1noc(C)c1C(=O)N1CCCC(C)(C(=O)NS(=O)(=O)C2CC2)C1 (configuration not stated)	·	·	·	·	–	–
COc1ccc(S(=O)(=O)NC(=O)C2(C)CCN2C(=O)C(C)(C)c2ccccc2)cc1 (configuration not stated)	·	·	·	·	–	–
Nc1[nH]c(=S)nc2nnsc12	·	·	·	·	?	–
SMILES	SW480 rerep	Gal4-VP16 FLuc	RORgamma inh	MCF10A rerep	KB-3-1 cytotox	KB-V1 MDR tox
c1ccc(-c2nc3ccccn3c2NCc2ccc3c(c2)OCO3)cc1	–	–	10µM	–	–	–
CCOc1ccccc1NC(=O)c1c(NCc2ccc(C)o2)sc2c1CCCCC2	·	·	·	·	–	–
N[C@@H](Cn1cc(I)c(=O)n(Cc2ccc(C(=O)O)cc2)c1=O)C(=O)O	·	–	–	·	·	·
Cc1nn(-c2ccc(F)cc2)c(Cl)c1/C=C/C(=O)OCC(=O)Nc1ccc(F)cc1F	–	–	–	15µM	–	–
CC1CC(C)CN(CCCn2c(=S)[nH]c3ccccc3c2=O)C1 (configuration not stated)	–	?	?	–	–	–
COc1ccc(-n2nc(C(=O)Nc3cc(C)ccn3)c3c4ccccc4n(C)c3c2=O)cc1	·	·	·	·	–	–
COC(=O)[C@@]12C[C@@H](CC(=O)NCCCCc3ccccc3)C(=O)N(Cc3cccc4ccccc34)C1=CCC(C)(C)C2	·	·	·	·	?	18.4µM
Cc1ccc(CNC(=O)C2CCCN(S(=O)(=O)c3ccc4c(c3)oc(=O)n4C)C2)cc1 (configuration not stated)	·	·	·	·	–	–
CCOc1ccc(CCNC(=O)c2cc(C)nc3c2c(C)nn3-c2cccc(F)c2)cc1	·	·	·	·	–	–
c1cnc2c(OCc3cn4cccnc4n3)cccc2c1	–	–	?	12µM	–	–
COc1ccc(-n2c(-c3cnccn3)n[nH]c2=S)cc1	–	–	?	–	–	–
Cc1nc([N+](=O)[O-])c(Sc2nc3ccccc3n2C)n1Cc1ccccc1	?	?	?	15µM	–	–
COc1cccc(-c2nnc(NC(=O)CCS(=O)(=O)c3ccc(F)cc3)o2)c1	·	·	·	·	–	–
COc1ccc(OC)c(/C=N/c2c(-c3ccc(O)c(OC)c3)nc3ccccn23)c1	?	–[10 µM]	–	–	–	–
C(=N\Nc1nc2ccccc2[nH]1)/c1cccs1	–	4.5µM	3.2µM	–	–	–
O=C(Nc1cccnc1Cl)c1cc([N+](=O)[O-])ccc1Cl	?	–	–	?	–	–
CCn1ccnc1CN(C)Cc1cn(-c2ccc(C)cc2)nc1-c1ccc(F)cc1	–	16µM	2.8µM	–	–	–
Cc1ccc(-c2nnc(Nc3ccc(C(=O)N(C)C)cc3)c3ccccc23)cc1S(=O)(=O)N(C)C	·	·	·	·	–	?
O=c1c2c(nc3cc(-c4ccc(F)cc4)[nH]n13)CCCC2	–	11µM	8.9µM	–	–	–
COc1ccc(CCNC(=O)c2ccc3c(c2)CCN3S(=O)(=O)c2ccc(Cl)cc2)cc1	·	·	·	·	–	?
CCn1c(SCC(=O)NCc2ccco2)nnc1-c1cccc(N(C)C)c1	·	·	·	·	–	–
N[C@@H](Cn1ccc(=O)n(Cc2ccccc2C(=O)O)c1=O)C(=O)O	·	–	–	·	·	·
CCOC(=O)c1ccc(N2CC(O)=C(c3nc4ccccc4c(=O)[nH]3)C2=N)cc1	–	–	–	20.6µM	–	–
CC(C)c1ccc2oc(-c3ccc(NC(=O)c4cccc(Br)c4)cc3)nc2c1	·	·	·	·	–	–
CC1(C)[C@@H](O)CC[C@]2(C)[C@H]3C(=O)C=C4[C@@H]5C[C@@](C)(C(=O)O)CC[C@]5(C)CC[C@@]4(C)[C@]3(C)CC[C@@H]12	–	–	–	–	–	–
SMILES	SW480 rerep	Gal4-VP16 FLuc	RORgamma inh	MCF10A rerep	KB-3-1 cytotox	KB-V1 MDR tox
O=C(c1cn(-c2ccccc2)nc1-c1ccc(Br)cc1)N1CCOCC1	23µM	–	–	–	–	?
CCC[n+]1c2ccccc2cc2ccccc21	12µM	–	–	13µM	?	21µM
COC(=O)c1ccc(/C=C2\Oc3ccccc3NC2=O)cc1	?	–	–	6.51µM	–	?
CCN(CC)S(=O)(=O)c1ccc(Cl)c(NC(=O)COC(=O)c2cccn2C)c1	–	–	–	–	–	14.6µM
O=C(Cc1ccc(N2CCNC2=O)cc1)N1CCCC(Nc2cccc(F)c2)C1 (configuration not stated)	?	?	–	3.7µM	4.1µM	?
O=C(C#Cc1ccccc1)Nc1ccc(F)cc1	?	–	–	–	?	–
